From PubChem
Hits are enriched below; roughly 3.5% of the tested compounds scored in any of these assays.
mHTT CaM bind: mutant huntingtin-calmodulin interaction inhibitors – biochemical, AlphaScreen, primary screen. P42858. AlphaScreen His-mHTT/GST-CaM binding, luminescence. inhibition, % at 15 µM. actives 3.6% (n = 190,000);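 note: 0% = both proteins with DMSO and 100% = one protein alone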
Pf apPOL block: Pf-apPOL inhibitors, biochemical, fluorescence. Plasmodium falciparum apicoplast DNA polymerase (apPOL). Recombinant Pf-apPOL, molecular beacon fluorescence, 1.5 h. inhibition, % at 10 µM. actives 0.25% (n = 210,000). AID 1794808, 2022
* hit, by the source's call. Cut-off read from the data, not from the text of the source: active = inhibition above about 50%; inactive = the rest.

c1ccc(-c2nnc(-c3ccco3)c(-c3ccco3)n2)nc1 was read as mHTT CaM bind 99.8*.
O=C(Nc1ccccc1F)C1CC(=O)N(c2ccc3c(c2)CCN3C(=O)C2CC2)C1 (stereo not given) was read as mHTT CaM bind 1.6 and Pf apPOL block -5.1.
`CCc1ccccc1NS(=O)(=O)c1cc2c(s1)CCN(C(C)=O)C2` gave mHTT CaM bind 6.5 and Pf apPOL block 1.1.
For Cc1ccc(C(=O)Nc2cccc(I)c2)c(Cl)c1 the results were mHTT CaM bind -1.1 and Pf apPOL block -6.0.
CC(C)Oc1cccc(C(=O)N2CCCC2)c1 was read as mHTT CaM bind -2.3 and Pf apPOL block -3.5.
`CC(C(N)=O)N(c1ccc(Oc2ccccc2)cc1)S(C)(=O)=O` (stereo not given) gave mHTT CaM bind -4.5 and Pf apPOL block -4.3.
For CC(C)Oc1ccc(C(=O)N(Cc2ccsc2)CC(F)(F)F)cc1 the results were mHTT CaM bind -40.5 and Pf apPOL block -5.2.
Screening COc1cc(CN2CCCCCC2)cc([N+](=O)[O-])c1O returned mHTT CaM bind 0.2 and Pf apPOL block -4.8.
For Oc1ccc(Nc2nc(-c3cccnc3)cs2)cc1 the results were mHTT CaM bind 58.0* and Pf apPOL block 1.1.
`CN(C)CC1CN(C(=O)COc2ccccc2)CC12CCOCC2` (stereo not given) gave mHTT CaM bind -11.7 and Pf apPOL block 2.0.
Screening O=[N+]([O-])c1ccc(Cc2ccncc2)cc1 returned mHTT CaM bind -1.4 and Pf apPOL block -5.5.
`CCn1ccc2oc(C)c(C(=O)NCc3cc(C)ccc3C)c2c1=O` gave mHTT CaM bind 4.5 and Pf apPOL block -1.9.
`O=C1C(=C2C/C(=N/O)c3ccccc32)C(=O)c2ccccc21` gave mHTT CaM bind active.
COc1cc(O)c(C(CCN2CCN(c3ccccc3)CC2)c2ccc(N(C)C)cc2)c(OC)c1 (stereo not given) was read as mHTT CaM bind 97.3* and Pf apPOL block -1.7.
CC1(C)CC(=O)C2=C(C1)NC1=C(C(=O)c3ccccc31)C2c1ccc(O)cc1 (stereo not given) was read as mHTT CaM bind 50.0 and Pf apPOL block -4.2.
Screening CCOc1cc(C(Nc2cc(C)ccn2)c2ccc3cccnc3c2O)ccc1O (stereo not given) returned mHTT CaM bind 100.0* and Pf apPOL block -1.8.
Screening Cc1ccc(-c2cc(O)cc3sc(=O)oc23)cc1Cl returned mHTT CaM bind 53.0* and Pf apPOL block -4.9.
Cc1ccc(S(=O)(=O)N(CC(=O)NCc2ccncc2)c2cc(C)ccc2C)cc1 was read as mHTT CaM bind 13.5 and Pf apPOL block -13.2.
CSCCC(C(O)=C(C#N)c1nc2ccccc2[nH]1)N1C(=O)c2ccccc2C1=O (stereo not given) was read as mHTT CaM bind 67.1* and Pf apPOL block -0.9.
Screening COc1ccc(/C=C/C(=O)Nc2ccccn2)cc1 returned mHTT CaM bind 2.0 and Pf apPOL block -3.8.
For COc1ccccc1NC(=O)N1CCC2(CC1)NC(=O)c1ccc(F)cc1N2C the results were mHTT CaM bind 0.3 and Pf apPOL block -2.7.
Screening COc1cccc(C2=NN(C(=O)CN(C)C(C)=O)C(c3ccc(F)cc3)C2)c1 (stereo not given) returned mHTT CaM bind 17.0 and Pf apPOL block -2.4.
For CC(=O)Oc1ccc2c(c1)OC(=Cc1ccccc1Br)C2=O the results were mHTT CaM bind 0.5 and Pf apPOL block -5.8.
`O=C(CCOc1ccccc1)N(CCN1CCOCC1)c1nc2c(Cl)cccc2s1` gave mHTT CaM bind 87.1* and Pf apPOL block -8.2.
`CCOc1ccc(N=C2C(=O)Nc3ccccc32)cc1` gave mHTT CaM bind 35.0 and Pf apPOL block -1.5.
Cn1cnc2cc(NCc3ccc(Br)cc3)ccc21 was read as mHTT CaM bind 16.0 and Pf apPOL block 5.3.
Screening Cc1ccc(C)c(NC(=O)N2CCC3(CC2)NC(=O)c2cccc(Cl)c2N3)c1 returned mHTT CaM bind 16.7 and Pf apPOL block -0.4.
COc1ccc(-c2nc3ccc(C)cn3c2NC(=O)C2CCCCC2)cc1 was read as mHTT CaM bind 40.1 and Pf apPOL block -0.3.
For Cc1ccc(CNC(=O)c2c[nH]n3c(=O)cc(CSc4ccc(Cl)cc4)nc23)cc1 the results were mHTT CaM bind 65.0* and Pf apPOL block 46.7.
`CC(=O)c1cccc(NS(=O)(=O)c2ccc(Cl)c(C(F)(F)F)c2)c1` gave mHTT CaM bind -17.3 and Pf apPOL block -9.1.
COc1ccc(C(=O)c2ccco2)cc1 was read as mHTT CaM bind -4.8 and Pf apPOL block 55.8*.
CC(C)OCCCNC(=O)CN1C(=O)/C(=C/c2ccc(Cl)cc2)Sc2ccccc21 was read as mHTT CaM bind 2.0 and Pf apPOL block 0.3.
